# Data from PubChem BioAssay (EPA / NIEHS).
# Results filed as inconclusive are left out. The source made the active and inactive calls. How the source made its calls, unless noted: active means hit-call score of the fitted dose curve at least 0.9, where 1 is the maximum; inconclusive means response in the unintended direction; inactive means score below 0.9.
# What was measured:
# [1] = Tanguay_ZF_120hpf_BRAI_legacy: (Legacy) Oregon State University Tanguay Lab 120 Hour Post-fertilization zebrafish Assay for Brain Malformation (AID 2283641)
# Method in brief: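 Static exposure of staged wild-type embryos until 120 hpf, kept at 28C with light excluded and final DMSO of 0.64% (vol/vol). Presence or absence of brain malformation was noted under brightfield; mortality precluded scoring.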
# [2] = Tanguay_ZF_120hpf_SOMI_legacy: (Legacy) Oregon State University Tanguay Lab 120 Hour Post-fertilization zebrafish Assay for Somite Malformation (AID 2283647)
# Method in brief: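 Somitogenesis defects are recorded as binary calls in whole larvae at 120 hpf after continuous static chemical exposure starting at 6 hpf in dechorionated 5D embryos. DMSO serves as negative control and baseline.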
# [3] = Tanguay_ZF_120hpf_PFIN_legacy: (Legacy) Oregon State University Tanguay Lab 120 Hour Post-fertilization zebrafish Assay for Pectoral Fin Malformation (AID 2283648);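 further: each larva judged yes or no for fin defect by brightfield with dead larvae skipped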
# Method in brief: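 Pectoral fin malformation was recorded as a binary endpoint at 120 hpf in wild-type Tropical 5D larvae, which had been dechorionated and exposed statically from 6 hpf at 28C in 0.64% DMSO. Dead embryos were excluded.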
# [4] = Tanguay_ZF_120hpf_CFIN_legacy: (Legacy) Oregon State University Tanguay Lab 120 Hour Post-fertilization zebrafish Assay for Caudal Fin Malformation (AID 2283649)
# Method in brief: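 Single dechorionated 5D wild-type embryos are dosed at 6 hpf (final DMSO 0.64%) and held statically at 28C. Caudal fin malformation is recorded as present or absent at 120 hpf under brightfield, excluding dead embryos.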
# [5] = Tanguay_ZF_120hpf_PIG_legacy: (Legacy) Oregon State University Tanguay Lab 120 Hour Post-fertilization zebrafish Assay for Pigmentation Malformation (AID 2283650)
# Method in brief: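 Pigment malformation recorded as a binary call at 120 hpf in zebrafish (Tropical 5D) exposed singly from 6 hpf after pronase dechorionation. Static, sealed, 28C exposure, 0.64% DMSO; mortality excludes scoring; positive-direction fit against DMSO.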
# [6] = Tanguay_ZF_120hpf_CIRC_legacy: (Legacy) Oregon State University Tanguay Lab 120 Hour Post-fertilization zebrafish Assay for Circulatory Malformation (AID 2283651)
# Method in brief: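 Binary circulatory-malformation call at 120 hpf via brightfield imaging, relative to DMSO controls. Embryos (5D strain, chorion removed) received static, light-shielded exposure at 28C.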
# [7] = Tanguay_ZF_120hpf_SWIM_legacy: (Legacy) Oregon State University Tanguay Lab 120 Hour Post-fertilization zebrafish Assay for Swim Bladder Malformation (AID 2283654);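 further: swim bladder malformation in each larva scored yes or no under brightfield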
# Method in brief: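 Scoring is binary for swim bladder defects at 120 hpf, by brightfield inspection of zebrafish larvae. Embryos were exposed singly from 6 hpf after pronase dechorionation, at 28C with 0.64% DMSO; mortality excluded scoring.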
# [8] = Tanguay_ZF_120hpf_TRUN_legacy: (Legacy) Oregon State University Tanguay Lab 120 Hour Post-fertilization zebrafish Assay for Truncated Body (AID 2283655)
# Method in brief: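 Single dechorionated zebrafish embryos received test chemical from 6 hpf in 0.64% DMSO, kept at 28C. At 120 hpf, brightfield inspection noted any truncated body.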
# [9] = read-out: solute carrier (SLC22A6), SLC22A6 (gene 9356); test: LTEA_HepaRG_SLC22A6: Life Technologies and Expression Analysis (LTEA) Assay for solute carrier (SLC22A6) using HepaRG (AID 2283653; active means hit-call score of the fitted dose curve at least 0.9, where 1 is the maximum; inactive means score below 0.9); details: mRNA level, 48 h; actives raise or lower the signal
# Method: (§1) LTEA_HepaRG is a cell based, multiplexed-readout assay that uses HepaRG, a human liver cell line, with measurements taken at 48 hours after chemical dosing on a 96-well plate.LTEA_HepaRG_SLC22A6 is one of 102 assay component(s) measured in the LTEA HepaRG cell culture assay. It is a marker of NR mediated transport.Data from the assay component LTEA_HepaRG_SLC22A6 was analyzed into 1 endpoint. This assay endpoint, LTEA_HepaRG_SLC22A6, was analyzed with bidirectional fitting relative to DMSO as the negative control and baseline of activity. Using a type of inducible reporter, measures of mRNA induction for gain or loss-of-signal activity can be used to understand regulation of transcription factor activity. To generalize the intended target to other relatable targets, this assay endpoint is annotated to the transporter intended target family, where the subfamily is organic anion transporter.
# (§2) A total of 1060 chemcials from the ToxCast library were tested in eight-point concentration-response experiments. Cell culture and cytotoxicity assays were conducted at Thermo Fisher Scientific's Custom Services facility (Madison, WI). A single lot of human HepaRG cells (Thermo Fisher Scientific, Frederick, MD) was used for the cell culture experiments. 96-well format collagen type I coated plates of human HepaRG cells were prepared using established methods. Briefly, cryopreserved HepaRG cells were thawed, plated at a density of approximately 100,000 cells/well in HepaRG Thaw, Plate, and General Purpose media (HPRG770, Thermo Fisher Scientific), and incubated for 48 hours. 0.5% DMSO was selected as vehicle control to balance the requisite need of DMSO in HepaRG cultures to maintain differentiation (for example, baseline metabolism, proportions of hepatocytes vs. cholangiocytes), while enabling further hepatic receptor pathway activation (for example, PXR and CAR) in response to chemical exposure. 48 hours after plating, the culture medium was replaced with HepaRG Serum-Free Incudtion Media. Cells were exposed to each test chemical in duplicate and maintained in CO2 incubators for another 48 hours. Chemical plates were thawed to room temperature and 200x concentrations of treatment groups were prepared. 8-point conentration-reponse curves were made with the highest exposure at 100 uM, followed by half-log dilutions, all in 0.5% DMSO. Each test plate contained variouse controls, induction positive controls (1mM phenobarbital), cytotoxicity positive controls ([…] aflatoxin B1), vehicle controls (0.5% DMSO), and total lysis controls (0.5% DMSO). Cell morphology images were taken using an Essen IncuCyte FLR automated microscope, with six 96-well plates imaged in about 24 minutes. Images were captured and exported and JPEG files. Spent culture media was transfered to black-well plates for the LDH assay, and remaining media was sorted at -80 C for later use. Cells were treated with RLT buffer and frozen until shipped for gene expression analysis. Total RNA was isolated from the cell suspension in 75 uL of Buffer RLT (Qiagen, Germantown, MD 20874) by Quintiles/Expression Analysis (Durham, NC) using a custom isolation procedure. Total RNA from each plate well was transferred to a preamplification plate. Fluidigm's 96.96 Dynamic ArrayTM (Fluidigm, Amsterdam, the Netherlands) technology was used for gene expression analyses by quantitative reverse transcription polymerase chain reaction (qRT-PCR, performed by Quintiles/Expression Analysis, Durham, NC)89. Standard TaqManTM Assays (Applied Biosystems/ThermoFisher Scientific, Foster City, CA) were used to assess the expression of 93 genes selected based on their selectivity and sensitivity to important hepatic receptors known to be modulated by environmental chemicals; importance in human hepatocyte functionality; and hepatotoxicity. […]
# [10] = read-out: kallikrein-3 (KLK3), KLK3 (gene 354); test: LTEA_HepaRG_KLK3: Life Technologies and Expression Analysis (LTEA) Assay for kallikrein-3 (KLK3) using HepaRG (AID 2283652; active means hit-call score of the fitted dose curve at least 0.9, where 1 is the maximum; inactive means score below 0.9); details: mRNA level, 48 h; actives raise or lower the signal
# Method: as §1, with “plate.LTEA_HepaRG_KLK3” for “plate.LTEA_HepaRG_SLC22A6”, “Cellular remodeling.Data” for “NR mediated transport.Data”, “LTEA_HepaRG_KLK3” for “LTEA_HepaRG_SLC22A6”, “LTEA_HepaRG_KLK3,” for “LTEA_HepaRG_SLC22A6,”, “protease” for “transporter”, “Cellular remodeling.” for “organic anion transporter.”
# as §2, with “NC)89.” for “NC)89. Standard TaqManTM Assays (Applied Biosystems/ThermoFisher Scientific, Foster City, CA) were used to assess the expression of 93 genes selected based on their selectivity and sensitivity to important hepatic receptors known to be modulated by environmental chemicals; importance in human hepatocyte functionality; and hepatotoxicity.”
SMILES,outcome [1],outcome [2],outcome [3],outcome [4],outcome [5],outcome [6],outcome [7],outcome [8],AC50 [1],AC50 [3],AC50 [5],outcome [9],outcome [10]
COc1ccc2c(c1)c(CC(=O)O)c(C)n2C(=O)c1ccc(Cl)cc1,inactive,inactive,inactive,inactive,inactive,inactive,inactive,inactive,–,–,–,–,–
Cc1cc(=O)[nH]c(=S)[nH]1,inactive,inactive,inactive,inactive,inactive,inactive,inactive,inactive,–,–,–,–,–
Cc1nc(-c2ccc3c(c2)CCN(CCC2CCC(NC(=O)/C=C/c4ccc(F)cc4)CC2)CC3)no1 (configuration not stated),inactive,inactive,inactive,inactive,inactive,inactive,inactive,inactive,–,–,–,–,–
CCNc1cccc(C)c1,inactive,inactive,inactive,inactive,inactive,inactive,inactive,inactive,–,–,–,–,–
Cc1cc(NC(=O)C(=O)O)cc(C)c1Oc1ccc(O)c2c1CCC2,–,inactive,–,inactive,–,inactive,inactive,inactive,546 nM (active),499 nM (active),3.39 nM (active),–,–
NS(=O)(=O)c1cc2c(cc1Cl)NCNS2(=O)=O,inactive,inactive,inactive,inactive,–,inactive,inactive,inactive,–,–,–,–,–
Cc1ccc2ncccc2c1,inactive,inactive,inactive,inactive,inactive,inactive,inactive,inactive,–,–,–,–,–
O=C(O)CCCCC(=O)O,inactive,inactive,inactive,inactive,inactive,inactive,inactive,inactive,–,–,–,–,–
CCCCCCCCCCCCCO,inactive,inactive,inactive,inactive,inactive,inactive,–,inactive,–,–,–,–,–
COCCOC[C@H](CC1(C(=O)NC2CCC(C(=O)O)CC2)CCCC1)C(=O)Oc1ccc2c(c1)CCC2 (some centres not stated),inactive,inactive,inactive,inactive,inactive,inactive,inactive,inactive,–,–,–,–,–
Nc1ccc2c(c1)C(=O)c1ccccc1C2=O,inactive,inactive,inactive,inactive,inactive,inactive,inactive,inactive,–,–,–,–,–
CC(C)c1ccc(C(=O)N=C(N)N)cc1S(C)(=O)=O,inactive,inactive,inactive,inactive,inactive,inactive,inactive,inactive,–,–,–,–,–
CCCCCCCC=O,inactive,inactive,inactive,inactive,inactive,inactive,inactive,inactive,–,–,–,–,–
CCCCN(CCCC)CCCC,inactive,inactive,inactive,inactive,inactive,inactive,–,inactive,–,–,–,inactive,–
CCCCCC(=O)O,inactive,inactive,inactive,inactive,–,inactive,inactive,inactive,–,–,–,–,–
C[C@]12C=CC(=O)C=C1CC[C@@H]1[C@@H]2C(=O)C[C@@]2(C)[C@H]1CC[C@]2(O)C(=O)CO,inactive,inactive,inactive,inactive,–,inactive,inactive,–,–,–,–,–,–
Cc1cccc(Nc2cc(Cl)nc(SCC(=O)O)n2)c1C,inactive,inactive,inactive,inactive,inactive,inactive,inactive,inactive,–,–,–,–,–
CC(=O)C(C)=CC1C(C)=CCCC1(C)C (configuration not stated),inactive,inactive,inactive,inactive,inactive,inactive,–,inactive,–,–,–,–,–
CN1CCCC1=O,inactive,inactive,inactive,inactive,–,inactive,inactive,inactive,–,–,–,inactive,inactive
